Data as given in PubChem BioAssay AID1159580 (chemical genetic matrix, 2015).
“And” between values parts separate entries of the source, which are not always exact repeats. Identical values can stand only once. Screen size: about 5,500 compounds; about 2,000 (36%) were called active. Roughly 18% stayed inconclusive and do not appear here. Cut-off read from the data, not from the text of the source: active = normalized growth mostly below about 0.91 (no sharp cut-off); inconclusive = no clear call, values can overlap the other calls; inactive = mostly above about 0.92. The list shows a part of the results.

Assay: chemical genetic growth profiling, strain panel (AID 1159580);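 note: tested at 20 µM; growth read once vehicle control cultures reached saturation at 30 °C; 1 = growth at the plate median or of vehicle wells; lower values mean less growth of the strain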
Settings: S. cerevisiae deletion strains, growth OD

Measured: normalized growth

O=C(O)CCCCCCCC(=O)O
inactive: locus YAL013W, strain DEP1, active compounds read low 0.991 | locus YAL021C, strain ccr4, active compounds read low 1.02 | locus YAL026C, strain drs2, active compounds read low 1.04 | locus YAL030W, strain snc1, active compounds read low 1.02 | locus YAL040C, strain CLN3, active compounds read low 1.01 | locus YBL061C, strain skt5, active compounds read low 1.01 | locus YBR009C, strain hhf1, active compounds read low 1.01 | locus YBR021W, strain FUR4, active compounds read low 0.999 | locus YBR023C, strain chs3, active compounds read low 1.01 | locus YBR171W, strain sec66, active compounds read low 1.03 | locus YBR229C, strain ROT2, active compounds read low 0.956 | locus YBR231C, strain swc5, active compounds read low 1.01 | locus YBR279W, strain paf1, active compounds read low 0.991 | locus YCL011C, strain gbp2, active compounds read low 1.02 | locus YCL016C, strain dcc1, active compounds read low 1.03 | locus YCL029C, strain bik1, active compounds read low 0.969 | locus YCL069W, strain vba3, active compounds read low 1.02 | locus YCR088W, strain abp1, active compounds read low 1.02 | locus YDL005C, strain med2, active compounds read low 0.986 | locus YDL035C, strain GPR1, active compounds read low 0.994 | locus YDL040C, strain nat1, active compounds read low 0.999 | locus YDL074C, strain BRE1, active compounds read low 0.982 | locus YDL101C, strain DUN1, active compounds read low 0.981 | locus YDL134C, strain PPH21, active compounds read low 0.96 | locus YDL185W, strain tfp1, active compounds read low 0.982 | locus YDL192W, strain arf1, active compounds read low 0.984 | locus YDR001C, strain nth1, active compounds read low 1.03 | locus YDR069C, strain doa4, active compounds read low 1 | locus YDR101C, strain arx1, active compounds read low 0.991 | locus YDR137W, strain rgp1, active compounds read low 0.99 | locus YDR150W, strain NUM1, active compounds read low 0.974 | locus YDR159W, strain sac3, active compounds read low 0.997 | locus YDR162C, strain NBP2, active compounds read low 0.994 | locus YDR195W, strain ref2 0.997 | locus YDR297W, strain sur2, active compounds read low 0.996 | locus YDR318W, strain mcm21, active compounds read low 0.981 | locus YDR334W, strain swr1, active compounds read low 1 | locus YDR335W, strain msn5, active compounds read low 1 | locus YDR363W, strain ESC2, active compounds read low 0.994 | locus YDR388W, active compounds read low 0.98 | locus YDR392W, strain spt3, active compounds read low 1.04 | locus YDR502C, strain sam2, active compounds read low 0.986 | locus YEL003W, strain gim4, active compounds read low 1.02 | locus YEL037C, strain rad23, active compounds read low 1 | locus YEL061C, strain CIN8 (second series), active compounds read low 1.03 | locus YEL061C, strain CIN8, active compounds read low 0.989 | locus YER002W, strain NOP16, active compounds read low 1.01 | locus YER015W, strain faa2, active compounds read low 1 | locus YER016W, strain bim1, active compounds read low 1.02 | locus YER110C, active compounds read low 0.971 | locus YER111C, strain swi4, active compounds read low 1.01 | locus YER155C, strain BEM2 (second series), active compounds read low 1.07 | locus YER155C, strain BEM2, active compounds read low 1 | locus YER167W, strain BCK2, active compounds read low 1.02 | locus YFR010W, strain ubp6, active compounds read low 1.01 | locus YGL078C, strain dbp3, active compounds read low 0.983 | locus YGL086W, strain mad1, active compounds read low 1 | locus YGL167C, strain pmr1, active compounds read low 1.02 | locus YGL173C, strain kem1, active compounds read low 1.02 | locus YGL227W, strain vid30, active compounds read low 1.02 | locus YGL240W, strain doc1, active compounds read low 1.01 | locus YGL248W, strain PDE1, active compounds read low 0.992 | locus YGL253W, strain hxk2, active compounds read low 1.02 | locus YGR078C, strain PAC10, active compounds read low 0.99 and 1.01 | locus YGR135W, strain pre9, active compounds read low 0.988 | locus YGR229C, strain SMI1, active compounds read low 1 and 0.991 | locus YGR252W, strain gcn5, active compounds read low 0.961 | locus YHR013C, strain ard1, active compounds read low 1.04 | locus YHR027C, strain rpn1, active compounds read low 1 | locus YHR030C, strain SLT2, active compounds read low 0.993 and 0.979 | locus YHR079C, strain IRE1 (second series), active compounds read low 0.988 | locus YHR079C, strain IRE1, active compounds read low 0.982 | locus YHR094C, strain hxt1, active compounds read low 0.995 | locus YHR129C, strain ARP1, active compounds read low 0.96 | locus YHR142W, strain chs7, active compounds read low 1.05 | locus YHR200W, strain rpn10, active compounds read low 0.991 | locus YIL066C, strain RNR3, active compounds read low 0.976 | locus YIL073C, strain SPO22, active compounds read low 0.952 | locus YIL125W, strain kgd1, active compounds read low 0.999 | locus YIR030C, strain dcg1, active compounds read low 0.986 | locus YJL092W, strain hpr5, active compounds read low 1.03 | locus YJL095W, strain BCK1 (second series), active compounds read low 1.01 | locus YJL095W, strain BCK1, active compounds read low 1.03 and 0.992 | locus YJL115W, strain asf1, active compounds read low 1.01 | locus YJL129C, strain trk1, active compounds read low 1.01 | locus YJL134W, strain LCB3, active compounds read low 0.991 | locus YJL154C, strain vps35, active compounds read low 1.03 | locus YJL164C, strain tpk1, active compounds read low 1.03 | locus YJL166W, strain qcr8, active compounds read low 1.02 | locus YJL168C, strain set2, active compounds read low 0.99 | locus YJL187C, strain SWE1 (second series), active compounds read low 0.976 | locus YJR043C, strain POL32, active compounds read low 0.994 | locus YJR066W, strain TOR1, active compounds read low 0.965 | locus YJR075W, strain HOC1, active compounds read low 0.985 and 0.983
